An excerpt weighted towards active compounds, which were near 19% of everything screened.
TDP1 cell noCPT: qHTS for Inhibitors of human tyrosyl-DNA phosphodiesterase 1 (TDP1): qHTS in cells in absence of CPT; DT40 Tdp1-/- hTDP1 cells, no CPT, ATP luminescence, 48 h; Potency, µM (doses to about 46.2 µM), inactives show at the top dose activity change, negative = growth inhibition, actives largely listed as inhibitors; 420,000 tested, 15% active; AID 686978, 2013; also: potency is read from the fitted curve at half-maximal effect; nearly all actives have a fitted effect of over 55% in size
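Growth of hTDP1-complemented DT40 Tdp1-knockout cells is measured by ATP luminescence after at least 48 hr compound exposure at 37 °C, with DMSO substituting for the 20 nM CPT used in the parallel screen.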
ELG1 repair inh: qHTS screen for small molecules that inhibit ELG1-dependent DNA repair in human embryonic kidney (HEK293T) cells expressing luciferase-tagged ELG1; HEK293T ELG1-luciferase reporter, luminescence, 16 h; DNA damage induced by 5-fluorouridine; 330,000 tested, 2.3% active; Potency, µM (titrated, usually from 46.1 µM), inactives show at the top dose activity change, negative = inhibition, usual class: inhibitors; also: potency is read from the fitted curve at half-maximal effect; nearly all actives have a fitted effect of over 55% in size
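Overnight (16 hr) co-exposure of 2,000 cells/well to 5-fluorouridine and compound at 37 °C preceded detection. Luciferase was quantified via ONE-Glo luminescence; loss of signal denotes inhibition.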
IL-1B inflam inh: qHTS for Inhibitors of Inflammasome Signaling: IL-1-beta AlphaLISA Primary Screen; activity change, % at 57.5 µM; 360,000 tested, 4.7% active; THP-1 LPS/ATP IL-1B secretion, AlphaLISA, 16 h; active compounds read low; in the data active = activity change below about -50%; inconclusive = mostly about -30% to -49%
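Secreted IL-1B measured by AlphaLISA bead assay after 16 h compound exposure of THP-1 cells; compounds (final up to 57.5 uM) added 1 h before LPS (250 ng/mL) and ATP (1.25 mM) stimulation; lower signal means less secretion.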
Giardia kill: Small Molecules that selectively kill Giardia lamblia: qHTS; Giardia lamblia trophozoite viability; activity change, % at 7.66 µM, hits read low; 340,000 tested, 0.15% active; AID 540267, 2011; in the data active = activity change below about -80%; inconclusive = between about -30% and that limit;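 also: parasites exposed to compound for two days anaerobically before the ATP read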
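Anaerobic 48 hrs incubation at 37 deg C of 100 trophozoites/well with test compounds; ATPLite 1-Step luminescence, 15-30 min RT, reports cellular ATP as viability.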
DT40 TDP1 CPT: qHTS for Inhibitors of human tyrosyl-DNA phosphodiesterase 1 (TDP1): qHTS in cells in presence of CPT; chicken DT40 Tdp1-/-;hTDP1 cells + 20 nM CPT, ATP luminescence, 48 h; Potency, µM (series often up to 46.2 µM), inactives show at the highest dose activity change, negative = growth inhibition, usual class: inhibitors; 420,000 tested, 12% active; AID 686979, 2013; also: potency is read from the fitted curve at half-maximal effect; nearly all actives have a fitted effect of over 55% in size
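Chicken DT40 Tdp1-/- cells complemented with human TDP1, 400 cells/well, exposed to compounds plus 20 nM camptothecin for at least 48 h at 37 C; viability read as ATP content by CellTiter-Glo luminescence.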
TDP1 block: qHTS Assay for Inhibitors of Tyrosyl-DNA Phosphodiesterase (TDP1) | recombinant TDP1, AlphaScreen DNA substrate cleavage | 350,000 tested, 0.28% active | AID 485290, 2010 | Potency, µM (highest dose often 130 µM), for the others: top-dose activity change, negative = inhibition, actives largely listed as inhibitors; also: potency is read from the fitted curve at half-maximal effect; nearly all actives have a fitted effect of over 40% in size
Target sequence (Q9NUW8 whole entry, looked up): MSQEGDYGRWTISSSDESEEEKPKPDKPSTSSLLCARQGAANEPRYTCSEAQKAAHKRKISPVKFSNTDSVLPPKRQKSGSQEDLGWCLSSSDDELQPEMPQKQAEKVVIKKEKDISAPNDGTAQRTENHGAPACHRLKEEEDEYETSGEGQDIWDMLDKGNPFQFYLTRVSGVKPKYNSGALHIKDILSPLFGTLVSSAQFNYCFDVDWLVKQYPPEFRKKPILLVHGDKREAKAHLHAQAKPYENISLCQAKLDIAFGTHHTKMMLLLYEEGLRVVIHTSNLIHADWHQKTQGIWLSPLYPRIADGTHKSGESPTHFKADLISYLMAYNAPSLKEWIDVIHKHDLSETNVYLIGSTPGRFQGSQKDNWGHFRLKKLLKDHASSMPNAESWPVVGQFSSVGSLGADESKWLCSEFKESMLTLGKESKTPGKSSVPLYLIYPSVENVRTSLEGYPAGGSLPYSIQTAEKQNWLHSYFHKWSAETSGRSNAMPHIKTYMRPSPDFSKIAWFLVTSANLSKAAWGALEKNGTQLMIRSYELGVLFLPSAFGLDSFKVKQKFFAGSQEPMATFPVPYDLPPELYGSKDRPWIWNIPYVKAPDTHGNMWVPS
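Here, a 5' biotin and 3' phosphotyrosine-FITC DNA oligonucleotide reports Tdp1 activity: intact substrate bridges AlphaScreen beads, while cleavage leaves a 3' phosphate and drops signal. All incubations at room temperature.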
* = called active by the depositor; u = inconclusive; x = no result shown; [ ] = remark or other dose. Unless noted, calls follow the shape of the dose curve; as a rule, active = well fitted curve in the direction sought with a large enough effect; inconclusive = small, poorly fitted or top-dose-only effect, or another doubt; inactive = no such curve, though single readings can be large; an effect the other way counts as inactive or inconclusive. % is scaled to controls: 0 for no effect and ±100 for the full control effect.

SMILES	TDP1 cell noCPT	ELG1 repair inh	IL-1B inflam inh	Giardia kill	DT40 TDP1 CPT	TDP1 block
CCN1C(=O)/C(=C2/Sc3ccccc3N2CC)SC1=S	u	14%	0	-9	-12%	x
O=C(Nc1cccc(Cl)c1)C1CCCN(c2nn3cc(-c4ccc(F)cc4)nc3s2)C1 (stereo not given)	23µM*	x	x	x	u	4%
C[C@H]1COC(=O)[C@H](Cc2ccccc2)NC(=O)[C@@H](C)COC(=O)[C@H](Cc2ccccc2)NC1=O	x	x	x	x	x	3%[21 µM]
CN(C)CCCN1c2ccccc2Sc2ccc(C(F)(F)F)cc21	24µM*	-13%	-62*	-16	u	8%
COc1cccc(C2=CC(c3ccc(OC)c(OC)c3OC)n3ncnc3N2)c1 (stereo not given)	u	x	x	x	u	3%
Cc1ccc(NC(=O)Cn2cc(S(=O)(=O)c3ccccc3)c(=O)c3cc4c(cc32)OCO4)cc1	u	x	x	x	-20%	6%
COC(=O)c1cc2sccc2n1CC(=O)Nc1cc(OC)cc(OC)c1	-25%	-9%	-12	-19	-19%	-2%
O=C1C2C3C=CC(C3=C(c3ccccc3)c3ccccc3)C2C(=O)N1Cc1ccccc1 (stereo not given)	18µM*	-8%	0	17	u	-10%
COc1ccc(C(=O)N2CCc3cc(OC)c(OC)cc3C2c2ccc(OC)c(OC)c2)cc1 (stereo not given)	u	-10%	-51*	-4	u	x
O=C(CCSc1ccc(Cl)cc1)c1cccs1	2.3µM*	-22%	-106*	-5	1.8µM*	1%
Cc1nn(C)c(C(=O)Nc2c(C)nn(Cc3c(F)c(F)c(F)c(F)c3F)c2C)c1Br	3.7µM*	-4%	35	11	8.2µM*	3%
COc1ccc(-n2c(N)c(C(=O)NCC3CCCO3)c3nc4ccccc4nc32)c(OC)c1 (stereo not given)	u	-20%	u	-12	u	1%
Cc1cccc(N2CCN(C(=O)CCC(=O)N3CC(C)Oc4ccccc43)CC2)c1C (stereo not given)	13µM*	u	-18	-22	16µM*	x
COc1cc(CN(CCN(C)C)Cc2ccccc2)ccc1OCc1ccccc1	23µM*	9%	-63*	-11	u	x
O=C(c1cccs1)N(CC1CCCO1)c1nc(-c2ccccc2)cs1 (stereo not given)	u	u	-29	-13	21µM*	1%
